This is a sample that favours compounds with a hit; in the whole collection about 8.2% have one here.
MCF10A rereplic: induces DNA re-replication in MCF 10a normal breast cells | MCF 10A DNA re-replication, Hoechst nuclear intensity, 48 h | Potency, µM (series often up to 46.1 µM), inactives show top-dose activity, positive = re-replication, hits mostly activators | hit rate 2.9% among 350,000 | AID 624296; also: % of control where 0% means no effect; nearly all actives have a fitted effect of over 50% in size
KB-3-1 cytotox: kills parental KB-3-1 adenocarcinoma cells | KB-3-1 viability, CellTiter-Glo ATP luminescence, 72 h | Potency, µM (highest dose often 46.1 µM), usual class: cytotoxic | hit rate 1.4% among 400,000 | AID 1347075; also: % is scaled to controls: 0 for no effect and ±100 for the full control effect; nearly all actives have a fitted effect of over 60% in size
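Luminescent ATP read-out (CellTiter-Glo) measures survival of drug-naive KB-3-1 cells after 72 h compound exposure at 37 °C. Titration series was screened from lowest to highest concentration, with DMSO vehicle plates as background controls.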
KB-V1 MDR tox: KB-V1 MDR subline cytotoxicity; hit rate 3.4% among 400,000; Potency, µM (doses to about 46.1 µM), actives largely listed as cytotoxic; KB-V1 MDR cells viability, CellTiter-Glo, 72 h; also: % is scaled to controls: 0 for no effect and ±100 for the full control effect; nearly all actives have a fitted effect of over 60% in size
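Cytotoxicity via CellTiter-Glo luminescence after 72 h compound exposure at 37 degrees C. Cells: drug-selected KB-V1 line, DMEM phenol-red free plus 10% FBS. Compounds tested at multiple concentrations; normalized data fitted to concentration-effect curves.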
ELG1 repair inh: inhibitors of ELG1-dependent DNA repair in HEK293T cells; hit rate 2.3% among 330,000; Potency, µM (doses to about 46.1 µM), inactives show at the top dose activity change, negative = inhibition, hits mostly inhibitors; HEK293T ELG1-luciferase reporter, luminescence, 16 h; DNA damage induced by 5-fluorouridine; also: % is scaled to controls: 0 for no effect and ±100 for the full control effect; nearly all actives have a fitted effect of over 55% in size
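Cells (2,000 per well) received 5-fluorouridine plus test compound or DMSO and were incubated 16 hr at 37 °C, 5% CO2. Luciferase activity was read by luminescence 30 min after ONE-Glo addition; signal suppression marked inhibition of damage-induced ELG1 function.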
SW480 rereplic: induces DNA re-replication in SW480 colon adenocarcinoma cells; Potency, µM (highest dose often 46.1 µM), inactives show at the highest dose re-replication activation, hits mostly activators; SW480 DNA re-replication, Hoechst DNA content imaging, 48 h; AID 624297; hit rate 1.8% among 340,000; also: % of control where 0% means no effect; nearly all actives have a fitted effect of over 55% in size
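Image-based read-out: total Hoechst fluorescence of nuclei (405 nm excitation, 500-530 nm emission), with hits raising the fraction of high-intensity nuclei. SW480 colon cells incubated 48 hr with compounds at 37 C.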
An asterisk follows results filed as active; i = inactive; ? = inconclusive; . = no result shown. Calls follow the shape of the dose curve; as a rule, active = well fitted curve in the direction sought with a large enough effect; inconclusive = small, poorly fitted or top-dose-only effect, or another doubt; inactive = no such curve, though single readings can be large; an effect the other way counts as inactive or inconclusive. Potency is read from the fitted curve at half-maximal effect.

SMILES | MCF10A rereplic | KB-3-1 cytotox | KB-V1 MDR tox | ELG1 repair inh | SW480 rereplic
O=C(c1cc(-c2ccc(Cl)s2)nc2ccccc12)N1CCCC1 | ? | i | ? | . | -3%
Cn1c(NCc2ccco2)nc2c1c(=O)n(Cc1ccc(Cl)cc1Cl)c(=O)n2C | ? | i | i | ? | 16µM*
COc1ccc(/C=C2\CCCc3c2nc2ccccc2c3C(=O)OCC(=O)c2c(N)n(C)c(=O)n(C)c2=O)cc1 | 4.6µM* | . | . | 3.3µM* | ?
O=C(CN(CCc1ccccc1)S(=O)(=O)c1ccc(Cl)cc1)N/N=C/c1ccc2c(c1)OCO2 | -1% | i | 9.2µM* | -9% | -53%
COc1ccc(-c2csc(NC(=O)CSCC(=O)Nc3cc(C)on3)n2)cc1 | 4% | i | ? | 3% | -9%
CNC(=O)C[C@@H]1C(=O)N(C2CCCCC2)CC1(C)C | . | ? | i | . | .
O=C1c2cccc3c(N4CCCCC4)ccc(c23)C(=O)N1c1cccc(O)c1 | 12µM* | ? | ? | 8% | ?
CCCCC(CC)CNC(=O)CN(C)S(=O)(=O)c1ccc2c(c1)c(=O)n(C)c(=O)n2C (stereo not drawn) | . | i | i | . | .
CCOC(=O)[C@@H]1[C@H]2COc3cc(OC)ccc3[C@H]2N2C(=O)N(c3ccc(OC)cc3)C(=O)[C@]12C | 7% | i | i | ? | -1%
Nc1c(N(CCC2=CCCCC2)C(=O)c2ccc([N+](=O)[O-])o2)c(=O)[nH]c(=O)n1Cc1ccccc1 | ? | ? | i | -14% | ?
COc1cc(C2c3c(-c4ccccc4O)n[nH]c3C(=O)N2CCO)ccc1OCc1ccccc1 (stereo not drawn) | . | i | i | . | .
CCc1nc2ccc(C(=O)NCCCN3CCCC3=O)cn2c1N(C)C(=O)C1CCCCC1 | . | i | i | . | .
C#CCN(CC=C)C(=O)c1ccc(OC2CCN(S(=O)(=O)N(C)C)CC2)cc1 | -3% | i | i | 21µM* | ?
COc1c(C)cc(Br)cc1C(=O)Nc1cccc(NC(=O)c2ccco2)c1 | ? | i | 3.3µM* | ? | -2%
Cc1cn2c(=O)c(C(=O)NCc3ccc4c(c3)OCO4)cnc2s1 | 0% | i | i | 27% | -1%
COc1ccc(/C=C(/C(=O)c2cccs2)N2C=CC=CC2=C(C#N)C#N)cc1 | ? | i | i | ? | ?
Cc1cc(NC(=O)NC(=O)c2ccccc2NC(=O)CN)ccc1Oc1ncc(Br)cn1 | ? | 1.2µM* | ? | . | 2.9µM*
CCCC[n+]1c(-c2ccc(Cl)cc2Cl)csc1Nc1ccccc1 | 23µM* | i | ? | -9% | 1%
CCN(CC(=O)Nc1c(F)cccc1F)C(=O)c1cnccn1 | -1% | i | i | 8% | -10%
COc1ccc(OC)c(C(C)NC(=O)c2ccc(Br)cc2)c1 (stereo not drawn) | -7% | i | 16µM* | -5% | -106%
COc1ccccc1NC(=O)CN1CCN(C2c3ccccc3-c3ccccc32)CC1 | 5.8µM* | ? | i | 3.7µM* | ?
Cc1ccc(C)c(-n2c3nc(=O)n(C)c(=O)c-3cc3ccccc32)c1 | 15µM* | i | i | 0% | 1%
O=C(CCCCCn1c(=S)[nH]c2cc3c(cc2c1=O)OCO3)N1CCN(c2ccccc2)CC1 | ? | i | i | 2% | -11%
CC(C)(Cc1ccc(O)cc1)NC(=O)CC(=O)N/N=C/c1ccc(Cl)cc1 | 13µM* | ? | i | -19% | ?
Cc1cc(C(=O)CCl)c(C)n1-c1c(C)n(C)n(-c2ccccc2)c1=O | 5.2µM* | ? | ? | ? | 21µM*
SMILES | MCF10A rereplic | KB-3-1 cytotox | KB-V1 MDR tox | ELG1 repair inh | SW480 rereplic
CC[N+](C)(C)CC/C=C1/c2ccccc2Sc2ccc(Cl)cc21 | -22% | i | i | -20% | -9%
CC1(C(=O)NCc2ccccc2)CSCC(=O)N1CCOc1ccccc1 (stereo not drawn) | . | i | ? | . | .
COc1cccc(S(=O)(=O)Nc2ccc(C(=O)N3CCN(C(=O)c4ccco4)CC3)cc2)c1 | -16% | i | i | 18µM* | -5%
Cc1cccc(CN2CCc3c(OCC(=O)NCc4ccco4)cccc3C2=O)c1 | 4% | i | 15µM* | ? | 8%
Cc1ccc(-c2cn(-c3ccc(OC(F)F)cc3)c3[n+]2CCCCC3)cc1 | 5% | i | i | 9.2µM* | -1%
Cc1ccc(NC(=O)C2CCCN2S(=O)(=O)c2cccc3nsnc23)c(Br)c1 (stereo not drawn) | . | i | ? | . | .
COc1ccc(C2C(C(=O)Nc3cc(OC)c(OC)c(OC)c3)c3ccccc3C(=O)N2C)cc1 (stereo not drawn) | ? | ? | ? | -24% | 6.5µM*
CS(=O)(=O)N1Cc2ccccc2CC1C(=O)O (stereo not drawn) | -1% | i | i | 8% | -4%
CCn1c(=O)c(=O)[nH]c2cc(C(=O)NC3CC3)ccc21 | -29% | i | i | 18% | -136%
O=C(Nc1ccc(Cl)cc1)c1ccc2c(c1)N(Cc1ccccc1)C(=O)c1ccccc1S2(=O)=O | . | i | i | . | .
O=C1CC(N2C(=O)/C(=C/C=C/c3ccccc3)SC2=S)C(=O)N1c1ccccc1 (stereo not drawn) | 4.6µM* | i | i | -15% | -40%
Cc1cc(N2CCOCC2)n2ncc(-c3ccc(Cl)cc3)c2n1 | 6% | i | i | ? | 21µM*
O=C(CCCCn1c(=O)[nH]c2ccsc2c1=O)N1CCN(c2cccc(Cl)c2)CC1 | . | ? | i | . | .
Cc1ccc(OCC(=O)Nc2ccc(O)c(-c3nc4cc(C)c(C)cc4o3)c2)cc1 | . | ? | i | . | .
Cc1nn(-c2ccccc2)c(N2CCCC2)c1/C=N/NC(=O)c1cc(-c2cccs2)nc2ccccc12 | 2% | i | i | 15µM* | 20%
CCN(CC)P(=O)(Nc1ccc(C)cc1Br)c1ccc(N(C)C)cc1NC(=O)c1ccco1 (stereo not drawn) | ? | ? | 18µM* | ? | ?
CCn1cnc2cc(NCc3ccc(Cl)cc3)ccc21 | 10% | i | i | ? | 0%
COc1ccccc1CNc1nc(NCc2cccc(OC)c2OC)c2sccc2n1 | . | i | 21µM* | . | .
CC1CCN(C(=O)c2ccc(NC(=O)c3ccccc3)cc2)CC1 | 3% | i | i | 6% | 2%
CCc1ccc(S(=O)(=O)Nc2cccc(-c3ccc(N4CCOCC4)nn3)c2)cc1 | . | i | i | . | .
CCOC(=O)C1(CCCc2ccccc2)CCN(C(=O)CCOC)CC1 | 10% | i | ? | -13% | -9%
CCOC(=O)c1cnc2c(Cl)cc(Cl)cc2c1Nc1cc(C(=O)O)ccc1C | . | ? | i | . | .
CC[C@@H]1CC2=C(C(=O)OC(C)(C)O2)[C@H](c2ccc(Cl)cc2)O1 | . | i | i | . | .
Cn1nnnc1SCCCNCc1cc(Cl)ccc1OCc1ccccc1 | . | i | ? | . | .

Screens deposited in PubChem BioAssay by National Center for Advancing Translational Sciences (NCATS).
